{
  "source": "the supplement of paper PMC8728848",
  "binders": {"B1": {"name": "FimD (Bordetella pertussis) (protein)", "chain": "MPARVISFCGAALAVWAGLAVQPAMAVDPPVDCGRALGLHFWSSASLISDQTPDGTLIGKPVVGRSLLSKSCKVPDDIKEDLSDNHDGEPVDIVLELGSNYKIRPQSYGHPGIVVDLPFGSTEETGIAIYIDFGSSPMQKVGERQWLYPQKGEVLFDVLTINGDNAEVRYQAIKVGPLKRPRKLVLSQFPNLFTYKWVFMRGTSQERVLAQGTIDTDVATSTIDLKTCRYTSQTVSLPIIQRSALTGVGTTLGMTDFQMPFWCYGWPKVSVYMSATKTQTGVDGVALPATGQAAGMASGVGVQLINGKTQQPVKLGLQGKIALPEAQQTESATFSLPMKAQYYQTSTSTSAGKLSVTYAVTLNYD"}},
  "assay_in_all_cases": "glycan array binding signal (z-score within array); higher = stronger binding",
  "details_in_all_cases": "glycan notation: IUPAC condensed, linker removed",
  "key": {"GalNAc(b1-3)Gal": {"target": "GalNAc(b1-3)Gal", "how_it_was_run": "(§1)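 Glycan array data came from 3228 arrays in the Consortium for Functional Glycomics database, and only arrays with an available protein sequence were kept. Glycan names were put into IUPAC-condensed notation, and columns mapping to the same glycan were averaged. The binding signal is a within-array Z-score, averaged across arrays of one protein sequence run at different concentrations or buffers and across linkers. A negative Z-score can be read as non-binding.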"}, "GalNAc(b1-3)GalNAc": {"target": "GalNAc(b1-3)GalNAc", "how_it_was_run": "as §1"}, "GalNAc(b1-4)GlcNAc": {"target": "GalNAc(b1-4)GlcNAc", "how_it_was_run": "as §1"}, "[1]": {"target": "GlcNAc(a1-4)Gal(b1-4)GlcNAc(b1-3)Gal(b1-4)Glc", "how_it_was_run": "as §1"}, "[2]": {"target": "GlcNAc(a1-4)Gal(b1-4)GlcNAc(b1-3)Gal(b1-4)GlcNAc(b1-3)Gal(b1-4)GlcNAc", "how_it_was_run": "as §1"}, "[3]": {"target": "GlcNAc(b1-2)Man(a1-3)[GlcNAc(b1-2)Man(a1-6)]Man(b1-4)GlcNAc(b1-4)GlcNAc", "how_it_was_run": "as §1"}, "[4]": {"target": "GlcNAc(b1-2)[GlcNAc(b1-6)]Man(a1-6)[GlcNAc(b1-4)][GlcNAc(b1-2)Man(a1-3)]Man(b1-4)GlcNAc(b1-4)GlcNAc", "how_it_was_run": "as §1"}, "[5]": {"target": "GlcNAc(b1-3)Gal(b1-4)GlcNAc", "how_it_was_run": "as §1"}, "[6]": {"target": "GlcNAc(b1-3)Gal(b1-4)GlcNAc(b1-3)Gal(b1-4)GlcNAc(b1-3)Gal(b1-4)GlcNAc(b1-2)[GlcNAc(b1-3)Gal(b1-4)GlcNAc(b1-3)Gal(b1-4)GlcNAc(b1-3)Gal(b1-4)GlcNAc(b1-6)]Man(a1-6)[GlcNAc(b1-3)Gal(b1-4)GlcNAc(b1-3)Gal(b1-4)GlcNAc(b1-3)Gal(b1-4)GlcNAc(b1-2)Man(a1-3)]Man(b1-4)GlcNAc(b1-4)[Fuc(a1-6)]GlcNAc", "how_it_was_run": "as §1"}, "GlcNAc(b1-6)GalNAc": {"target": "GlcNAc(b1-6)GalNAc", "how_it_was_run": "as §1"}, "[7]": {"target": "Kdn(a2-3)Gal(b1-4)[Fuc(a1-3)]GlcNAc", "how_it_was_run": "as §1"}, "[8]": {"target": "Neu5Ac(a2-3)Gal(b1-3)GalNAc", "how_it_was_run": "as §1"}, "[9]": {"target": "Neu5Ac(a2-3)Gal(b1-3)GlcNAc(b1-2)Man(a1-3)[GlcNAc(b1-4)][Neu5Ac(a2-3)Gal(b1-3)GlcNAc(b1-2)Man(a1-6)]Man(b1-4)GlcNAc(b1-4)GlcNAc", "how_it_was_run": "as §1"}, "[10]": {"target": "Neu5Ac(a2-3)Gal(b1-3)GlcNAc(b1-3)Gal(b1-4)GlcNAc", "how_it_was_run": "as §1"}, "[11]": {"target": "Neu5Ac(a2-3)Gal(b1-3)[Fuc(a1-4)]GlcNAc(b1-3)Gal(b1-3)[Fuc(a1-4)]GlcNAc", "how_it_was_run": "as §1"}, "[12]": {"target": "Neu5Ac(a2-3)Gal(b1-4)GlcNAc(b1-2)Man", "how_it_was_run": "as §1"}, "[13]": {"target": "Neu5Ac(a2-3)Gal(b1-4)GlcNAc(b1-2)Man(a1-3)[Neu5Ac(a2-6)Gal(b1-4)GlcNAc(b1-2)Man(a1-6)]Man(b1-4)GlcNAc(b1-4)GlcNAc", "how_it_was_run": "as §1"}, "[14]": {"target": "Neu5Ac(a2-3)Gal(b1-4)GlcNAc(b1-3)Gal(b1-4)GlcNAc(b1-3)Gal(b1-4)GlcNAc", "how_it_was_run": "as §1"}, "[15]": {"target": "Neu5Ac(a2-3)Gal(b1-4)[Fuc(a1-3)]GlcNAc(b1-3)Gal(b1-4)GlcNAc", "how_it_was_run": "as §1"}, "[16]": {"target": "Neu5Ac(a2-3)Gal(b1-4)[Fuc(a1-3)]GlcNAc(b1-3)Gal(b1-4)[Fuc(a1-3)]GlcNAc(b1-3)Gal(b1-4)[Fuc(a1-3)]GlcNAc", "how_it_was_run": "as §1"}, "[17]": {"target": "Neu5Ac(a2-3)[GalNAc(b1-4)]Gal(b1-4)GlcNAc(b1-3)GalNAc", "how_it_was_run": "as §1"}, "[18]": {"target": "Neu5Ac(a2-6)Gal(b1-4)GlcNAc(b1-2)Man(a1-3)[Neu5Ac(a2-6)Gal(b1-4)GlcNAc(b1-2)Man(a1-6)]Man(b1-4)GlcNAc(b1-4)GlcNAc", "how_it_was_run": "as §1"}, "[19]": {"target": "Neu5Ac(a2-6)Gal(b1-4)GlcNAc(b1-2)Man(a1-6)[GlcNAc(b1-2)Man(a1-3)]Man(b1-4)GlcNAc(b1-4)GlcNAc", "how_it_was_run": "as §1"}, "[20]": {"target": "Neu5Ac(a2-6)Gal(b1-4)GlcNAc(b1-3)Gal(b1-4)GlcNAc(b1-3)Gal(b1-4)GlcNAc(b1-2)Man(a1-3)[Neu5Ac(a2-6)Gal(b1-4)GlcNAc(b1-3)Gal(b1-4)GlcNAc(b1-3)Gal(b1-4)GlcNAc(b1-2)Man(a1-6)]GalNAc", "how_it_was_run": "as §1"}, "[21]": {"target": "Neu5Ac(a2-6)Gal(b1-4)GlcNAc(b1-6)[Gal(b1-3)]GalNAc", "how_it_was_run": "as §1"}, "[22]": {"target": "Neu5Ac(a2-8)Neu5Ac(a2-3)Gal(b1-3)GalNAc(b1-4)[Neu5Ac(a2-8)Neu5Ac(a2-3)]Gal(b1-4)Glc", "how_it_was_run": "as §1"}, "[23]": {"target": "Neu5Ac(a2-8)Neu5Ac(a2-3)[Gal(b1-3)GalNAc(b1-4)]Gal(b1-4)Glc", "how_it_was_run": "as §1"}, "Neu5Ac(b2-6)GalNAc": {"target": "Neu5Ac(b2-6)GalNAc", "how_it_was_run": "as §1"}, "[24]": {"target": "Neu5Gc(a2-8)Neu5Gc(a2-6)Gal(b1-4)GlcNAc", "how_it_was_run": "as §1"}},
  "note": "The full list was thinned out, with the strongest signals kept by preference.",
  "data": [
    {"binder": "B1", "values": [
      {"measurement": "glycan array binding signal (z-score)", "setting": "GalNAc(b1-3)Gal", "result": 0.008},
      {"measurement": "glycan array binding signal (z-score)", "setting": "GalNAc(b1-3)GalNAc", "result": -0.207},
      {"measurement": "glycan array binding signal (z-score)", "setting": "GalNAc(b1-4)GlcNAc", "result": 1.38},
      {"measurement": "glycan array binding signal (z-score)", "setting": "[1]", "result": 1.99},
      {"measurement": "glycan array binding signal (z-score)", "setting": "[2]", "result": -0.238},
      {"measurement": "glycan array binding signal (z-score)", "setting": "[3]", "result": 0.004},
      {"measurement": "glycan array binding signal (z-score)", "setting": "[4]", "result": -0.119},
      {"measurement": "glycan array binding signal (z-score)", "setting": "[5]", "result": -0.296},
      {"measurement": "glycan array binding signal (z-score)", "setting": "[6]", "result": 1.29},
      {"measurement": "glycan array binding signal (z-score)", "setting": "GlcNAc(b1-6)GalNAc", "result": -0.117},
      {"measurement": "glycan array binding signal (z-score)", "setting": "[7]", "result": -0.279},
      {"measurement": "glycan array binding signal (z-score)", "setting": "[8]", "result": 0.041},
      {"measurement": "glycan array binding signal (z-score)", "setting": "[9]", "result": -0.459},
      {"measurement": "glycan array binding signal (z-score)", "setting": "[10]", "result": -0.268},
      {"measurement": "glycan array binding signal (z-score)", "setting": "[11]", "result": -0.191},
      {"measurement": "glycan array binding signal (z-score)", "setting": "[12]", "result": 1.16},
      {"measurement": "glycan array binding signal (z-score)", "setting": "[13]", "result": -0.107},
      {"measurement": "glycan array binding signal (z-score)", "setting": "[14]", "result": 0.504},
      {"measurement": "glycan array binding signal (z-score)", "setting": "[15]", "result": 0.96},
      {"measurement": "glycan array binding signal (z-score)", "setting": "[16]", "result": -0.135},
      {"measurement": "glycan array binding signal (z-score)", "setting": "[17]", "result": 0.943},
      {"measurement": "glycan array binding signal (z-score)", "setting": "[18]", "result": 0.115},
      {"measurement": "glycan array binding signal (z-score)", "setting": "[19]", "result": -0.065},
      {"measurement": "glycan array binding signal (z-score)", "setting": "[20]", "result": 1.34},
      {"measurement": "glycan array binding signal (z-score)", "setting": "[21]", "result": -0.022},
      {"measurement": "glycan array binding signal (z-score)", "setting": "[22]", "result": 1.36},
      {"measurement": "glycan array binding signal (z-score)", "setting": "[23]", "result": -0.095},
      {"measurement": "glycan array binding signal (z-score)", "setting": "Neu5Ac(b2-6)GalNAc", "result": -0.348},
      {"measurement": "glycan array binding signal (z-score)", "setting": "[24]", "result": -0.611}
    ]}
  ]
}
